# Measured values from article PMC7862700, “An all-to-all approach to the identification of sequence-specific readers for epigenetic DNA modifications on cytosine”.
# Legend:
# Test in all cases: DAPPL (digital affinity profiling via proximity ligation, sequencing); 10 mM Tris-HCl pH 7.5, 50 mM NaCl, 1 mM DTT, 4% glycerol, room temperature, 30 min; GST-TFs on glutathione beads, 16-mer random dsDNA library, 0.1% formaldehyde crosslink after washing; high values mean tight binding
# Conditions in all cases: protein: recombinant; tags: N-terminal GST; dsDNA, one strand shown
# [1] = target: T1, ELK1 (Homo sapiens, UniProt P19419 1-428)
# T1 sequence: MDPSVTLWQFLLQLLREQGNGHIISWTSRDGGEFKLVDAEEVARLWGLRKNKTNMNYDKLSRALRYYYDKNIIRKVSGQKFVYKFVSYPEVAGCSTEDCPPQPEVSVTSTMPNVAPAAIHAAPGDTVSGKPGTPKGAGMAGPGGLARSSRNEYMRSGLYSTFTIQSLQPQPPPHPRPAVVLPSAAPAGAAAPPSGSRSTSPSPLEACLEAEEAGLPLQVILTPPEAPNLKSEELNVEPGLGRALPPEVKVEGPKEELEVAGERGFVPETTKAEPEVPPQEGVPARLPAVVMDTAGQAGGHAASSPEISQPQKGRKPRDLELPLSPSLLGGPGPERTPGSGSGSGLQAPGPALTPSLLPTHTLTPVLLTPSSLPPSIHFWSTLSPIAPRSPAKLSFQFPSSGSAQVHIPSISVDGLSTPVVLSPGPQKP
# Procedure, shortened: (§1)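 Sequencing on an Illumina NextSeq500 followed washing, crosslinking with 0.1% formaldehyde, proximity ligation (BsaI/T4 ligase, 1 h, 37 °C) and PCR amplification of pools that had been incubated for 30 min at room temperature with 200 nmole of a random double-stranded 16-mer DNA library in Tris/NaCl/DTT/glycerol buffer. Each pool held DNA-barcoded human transcription factors, expressed in yeast as GST fusions and captured on glutathione beads, plus a tag-only sample. Binding signal is a hexamer's read frequency for a factor divided by its frequency in the tag-only sample.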
# [2] = target: T2, GABPA (Homo sapiens, UniProt Q06546 1-454)
# T2 sequence: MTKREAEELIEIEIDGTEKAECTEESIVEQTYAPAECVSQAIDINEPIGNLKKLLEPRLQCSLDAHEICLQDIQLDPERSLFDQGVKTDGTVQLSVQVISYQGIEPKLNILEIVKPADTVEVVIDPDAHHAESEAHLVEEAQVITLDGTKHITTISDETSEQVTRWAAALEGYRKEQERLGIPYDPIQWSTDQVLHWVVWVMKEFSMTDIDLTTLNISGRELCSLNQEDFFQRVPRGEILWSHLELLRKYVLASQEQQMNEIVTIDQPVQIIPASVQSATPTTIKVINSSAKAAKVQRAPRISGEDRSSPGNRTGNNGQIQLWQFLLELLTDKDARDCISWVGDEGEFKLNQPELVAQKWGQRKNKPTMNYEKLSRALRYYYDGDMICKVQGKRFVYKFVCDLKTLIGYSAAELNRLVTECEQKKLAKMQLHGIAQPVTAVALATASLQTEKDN
# Procedure, shortened: as §1
# [3] = target: T3, ERG (Homo sapiens, UniProt P11308 1-479)
# T3 sequence: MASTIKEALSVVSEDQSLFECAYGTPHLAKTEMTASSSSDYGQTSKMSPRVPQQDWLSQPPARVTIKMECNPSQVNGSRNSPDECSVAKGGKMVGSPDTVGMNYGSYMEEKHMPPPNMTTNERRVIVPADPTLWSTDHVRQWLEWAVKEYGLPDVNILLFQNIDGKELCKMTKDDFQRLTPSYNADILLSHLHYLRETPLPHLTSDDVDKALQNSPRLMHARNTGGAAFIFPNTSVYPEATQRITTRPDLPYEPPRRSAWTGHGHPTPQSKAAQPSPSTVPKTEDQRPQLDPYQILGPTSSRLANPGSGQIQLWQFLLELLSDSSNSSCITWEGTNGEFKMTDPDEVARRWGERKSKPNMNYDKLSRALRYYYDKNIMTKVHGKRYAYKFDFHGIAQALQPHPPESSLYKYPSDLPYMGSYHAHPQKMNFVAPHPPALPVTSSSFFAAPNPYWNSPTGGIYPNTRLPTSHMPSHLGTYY
# Procedure, shortened: as §1
# [4] = target: ELF1 (Homo sapiens, UniProt P32519 1-619)
# Procedure, shortened: as §1
# [5] = target: T4, EHF (Homo sapiens, UniProt Q9NZC4 1-300)
# T4 sequence: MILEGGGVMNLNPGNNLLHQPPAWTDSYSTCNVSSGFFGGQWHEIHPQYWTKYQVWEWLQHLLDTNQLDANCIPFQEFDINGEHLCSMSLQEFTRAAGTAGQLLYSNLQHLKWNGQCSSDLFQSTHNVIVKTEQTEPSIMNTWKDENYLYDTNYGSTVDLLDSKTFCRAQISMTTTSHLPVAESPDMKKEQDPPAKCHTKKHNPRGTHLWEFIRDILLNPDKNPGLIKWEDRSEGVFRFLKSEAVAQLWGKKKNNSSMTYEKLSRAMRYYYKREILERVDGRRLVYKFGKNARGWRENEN
# Procedure, shortened: as §1
# [6] = target: SPIB (Homo sapiens, UniProt Q01892 1-262)
# Procedure, shortened: as §1
# [7] = target: T5, FEV (Homo sapiens, UniProt Q99581 1-238)
# T5 sequence: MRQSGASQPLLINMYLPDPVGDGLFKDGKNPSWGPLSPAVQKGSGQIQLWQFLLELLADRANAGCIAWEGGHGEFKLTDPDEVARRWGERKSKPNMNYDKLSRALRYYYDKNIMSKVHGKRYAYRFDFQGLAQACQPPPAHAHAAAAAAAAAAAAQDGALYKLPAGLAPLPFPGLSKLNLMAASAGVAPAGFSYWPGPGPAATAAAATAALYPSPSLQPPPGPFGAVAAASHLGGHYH
# Procedure, shortened: as §1
# [8] = target: ETV5 (Homo sapiens, UniProt P41161 1-510)
# Procedure, shortened: as §1
# [9] = target: ELF4 (Homo sapiens, UniProt Q99607 1-663)
# Procedure, shortened: as §1
# [10] = target: T6, ELK4 (Homo sapiens, UniProt P28324-2 1-405)
# T6 sequence: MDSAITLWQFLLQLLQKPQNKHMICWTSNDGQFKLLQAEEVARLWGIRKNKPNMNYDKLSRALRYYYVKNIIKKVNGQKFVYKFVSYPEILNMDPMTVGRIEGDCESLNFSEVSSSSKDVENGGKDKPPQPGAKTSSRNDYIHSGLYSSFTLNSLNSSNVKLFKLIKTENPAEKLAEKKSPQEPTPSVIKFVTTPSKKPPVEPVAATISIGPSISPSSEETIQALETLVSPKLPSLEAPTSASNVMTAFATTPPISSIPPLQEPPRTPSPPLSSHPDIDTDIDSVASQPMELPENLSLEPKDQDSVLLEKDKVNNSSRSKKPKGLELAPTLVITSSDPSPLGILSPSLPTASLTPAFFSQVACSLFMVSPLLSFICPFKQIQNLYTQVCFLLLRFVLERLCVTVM
# Procedure, shortened: as §1
# [11] = target: T7, ETV2 (Homo sapiens, UniProt O00321 1-342)
# T7 sequence: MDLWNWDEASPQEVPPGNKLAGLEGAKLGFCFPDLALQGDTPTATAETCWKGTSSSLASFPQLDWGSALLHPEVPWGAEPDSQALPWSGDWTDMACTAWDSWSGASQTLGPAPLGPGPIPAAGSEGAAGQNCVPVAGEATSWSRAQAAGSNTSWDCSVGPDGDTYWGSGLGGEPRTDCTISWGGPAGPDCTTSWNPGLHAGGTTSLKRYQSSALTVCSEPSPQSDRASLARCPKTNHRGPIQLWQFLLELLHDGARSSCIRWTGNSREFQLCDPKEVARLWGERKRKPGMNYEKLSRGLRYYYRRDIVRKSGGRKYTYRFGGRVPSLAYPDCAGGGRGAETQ
# Procedure, shortened: as §1
# [12] = target: T8, ELF3 (Homo sapiens, UniProt P78545 1-371)
# T8 sequence: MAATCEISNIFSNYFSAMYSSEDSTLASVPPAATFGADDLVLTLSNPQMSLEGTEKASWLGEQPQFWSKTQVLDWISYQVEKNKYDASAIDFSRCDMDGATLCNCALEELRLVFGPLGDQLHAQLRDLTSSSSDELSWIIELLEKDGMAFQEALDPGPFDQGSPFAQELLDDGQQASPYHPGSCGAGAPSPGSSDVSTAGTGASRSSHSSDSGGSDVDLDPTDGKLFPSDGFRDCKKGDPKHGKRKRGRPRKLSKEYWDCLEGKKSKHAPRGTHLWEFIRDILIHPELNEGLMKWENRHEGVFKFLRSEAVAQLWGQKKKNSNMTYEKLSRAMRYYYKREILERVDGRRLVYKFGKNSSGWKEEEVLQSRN
# Procedure, shortened: as §1
# [13] = target: T9, ERF (Homo sapiens, UniProt P50548 1-548)
# T9 sequence: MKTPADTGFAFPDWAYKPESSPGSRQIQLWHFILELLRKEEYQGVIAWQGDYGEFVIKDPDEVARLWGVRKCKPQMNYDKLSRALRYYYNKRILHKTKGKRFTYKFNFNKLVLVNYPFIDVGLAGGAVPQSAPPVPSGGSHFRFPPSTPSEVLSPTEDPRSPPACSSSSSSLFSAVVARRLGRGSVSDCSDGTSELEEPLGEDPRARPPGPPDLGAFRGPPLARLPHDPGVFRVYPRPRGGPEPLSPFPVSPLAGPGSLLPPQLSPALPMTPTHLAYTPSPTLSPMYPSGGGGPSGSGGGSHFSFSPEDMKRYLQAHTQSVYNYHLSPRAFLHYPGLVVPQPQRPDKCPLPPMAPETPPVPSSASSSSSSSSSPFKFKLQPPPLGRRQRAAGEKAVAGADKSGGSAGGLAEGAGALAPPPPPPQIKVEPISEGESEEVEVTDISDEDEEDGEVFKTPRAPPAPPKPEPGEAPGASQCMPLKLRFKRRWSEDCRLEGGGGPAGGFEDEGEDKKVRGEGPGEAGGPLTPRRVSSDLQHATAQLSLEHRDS
# Procedure, shortened: as §1
# [14] = target: T10, ETV3L (Homo sapiens, UniProt Q6ZN32 1-361)
# T10 sequence: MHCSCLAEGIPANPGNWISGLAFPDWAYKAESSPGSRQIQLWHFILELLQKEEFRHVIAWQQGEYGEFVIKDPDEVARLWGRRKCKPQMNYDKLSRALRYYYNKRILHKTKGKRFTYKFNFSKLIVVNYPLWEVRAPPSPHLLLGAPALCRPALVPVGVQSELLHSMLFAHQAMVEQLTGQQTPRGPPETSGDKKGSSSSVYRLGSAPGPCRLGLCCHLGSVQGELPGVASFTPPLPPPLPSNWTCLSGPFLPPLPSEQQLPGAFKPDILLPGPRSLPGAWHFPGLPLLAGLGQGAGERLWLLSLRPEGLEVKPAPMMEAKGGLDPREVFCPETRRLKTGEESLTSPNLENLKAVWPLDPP
# Procedure, shortened: as §1
# [15] = target: T11, ETS2 (Homo sapiens, UniProt P15036 1-469)
# T11 sequence: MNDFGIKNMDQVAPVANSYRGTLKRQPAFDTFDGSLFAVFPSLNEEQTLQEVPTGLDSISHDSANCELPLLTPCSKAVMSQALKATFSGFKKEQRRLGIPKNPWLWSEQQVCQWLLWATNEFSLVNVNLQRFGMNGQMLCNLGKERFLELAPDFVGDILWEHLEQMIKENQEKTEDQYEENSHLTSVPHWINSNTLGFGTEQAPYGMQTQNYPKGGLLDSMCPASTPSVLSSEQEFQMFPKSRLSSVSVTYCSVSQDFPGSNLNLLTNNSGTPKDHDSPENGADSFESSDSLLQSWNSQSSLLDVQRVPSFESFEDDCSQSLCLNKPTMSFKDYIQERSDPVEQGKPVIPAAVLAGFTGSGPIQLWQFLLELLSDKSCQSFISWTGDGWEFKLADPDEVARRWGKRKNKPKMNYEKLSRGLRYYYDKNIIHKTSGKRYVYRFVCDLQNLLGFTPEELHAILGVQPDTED
# Procedure, shortened: as §1
# [16] = target: T12, SPDEF (Homo sapiens, UniProt O95238 1-335)
# T12 sequence: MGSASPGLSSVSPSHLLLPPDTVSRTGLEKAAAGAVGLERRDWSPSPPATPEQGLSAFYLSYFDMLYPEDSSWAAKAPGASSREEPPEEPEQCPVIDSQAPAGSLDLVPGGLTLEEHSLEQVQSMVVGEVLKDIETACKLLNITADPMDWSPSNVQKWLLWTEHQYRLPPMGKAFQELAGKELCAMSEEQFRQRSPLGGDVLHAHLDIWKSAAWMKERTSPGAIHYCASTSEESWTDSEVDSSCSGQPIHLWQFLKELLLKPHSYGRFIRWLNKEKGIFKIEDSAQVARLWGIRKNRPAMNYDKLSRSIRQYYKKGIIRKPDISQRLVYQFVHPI
# Procedure, shortened: as §1
# [17] = target: T13, ETV3 (Homo sapiens, UniProt P41162-2 1-143)
# T13 sequence: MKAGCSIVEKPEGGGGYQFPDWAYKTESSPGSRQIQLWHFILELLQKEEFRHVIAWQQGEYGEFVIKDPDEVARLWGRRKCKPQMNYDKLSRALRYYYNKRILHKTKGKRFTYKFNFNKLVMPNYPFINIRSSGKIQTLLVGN
# Procedure, shortened: as §1
# [18] = target: ETV6 (Homo sapiens, UniProt P41212 1-452)
# Procedure, shortened: as §1
# Chain of ELF1 (P32519 whole entry): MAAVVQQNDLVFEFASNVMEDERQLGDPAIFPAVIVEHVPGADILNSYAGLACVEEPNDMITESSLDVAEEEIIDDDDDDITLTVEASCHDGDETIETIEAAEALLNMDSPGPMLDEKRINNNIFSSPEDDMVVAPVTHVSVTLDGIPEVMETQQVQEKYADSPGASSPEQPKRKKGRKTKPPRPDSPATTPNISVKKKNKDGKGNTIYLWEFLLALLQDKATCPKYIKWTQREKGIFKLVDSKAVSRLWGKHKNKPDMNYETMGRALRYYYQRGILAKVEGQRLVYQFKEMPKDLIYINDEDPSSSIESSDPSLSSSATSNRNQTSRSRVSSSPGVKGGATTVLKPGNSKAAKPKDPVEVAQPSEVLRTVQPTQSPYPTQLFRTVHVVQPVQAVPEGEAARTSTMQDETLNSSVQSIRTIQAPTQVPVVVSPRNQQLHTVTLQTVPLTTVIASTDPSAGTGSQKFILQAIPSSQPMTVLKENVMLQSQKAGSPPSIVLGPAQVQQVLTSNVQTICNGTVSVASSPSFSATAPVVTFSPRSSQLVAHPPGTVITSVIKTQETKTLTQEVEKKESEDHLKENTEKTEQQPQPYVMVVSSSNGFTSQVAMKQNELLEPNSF
# Chain of ELF4 (Q99607 whole entry): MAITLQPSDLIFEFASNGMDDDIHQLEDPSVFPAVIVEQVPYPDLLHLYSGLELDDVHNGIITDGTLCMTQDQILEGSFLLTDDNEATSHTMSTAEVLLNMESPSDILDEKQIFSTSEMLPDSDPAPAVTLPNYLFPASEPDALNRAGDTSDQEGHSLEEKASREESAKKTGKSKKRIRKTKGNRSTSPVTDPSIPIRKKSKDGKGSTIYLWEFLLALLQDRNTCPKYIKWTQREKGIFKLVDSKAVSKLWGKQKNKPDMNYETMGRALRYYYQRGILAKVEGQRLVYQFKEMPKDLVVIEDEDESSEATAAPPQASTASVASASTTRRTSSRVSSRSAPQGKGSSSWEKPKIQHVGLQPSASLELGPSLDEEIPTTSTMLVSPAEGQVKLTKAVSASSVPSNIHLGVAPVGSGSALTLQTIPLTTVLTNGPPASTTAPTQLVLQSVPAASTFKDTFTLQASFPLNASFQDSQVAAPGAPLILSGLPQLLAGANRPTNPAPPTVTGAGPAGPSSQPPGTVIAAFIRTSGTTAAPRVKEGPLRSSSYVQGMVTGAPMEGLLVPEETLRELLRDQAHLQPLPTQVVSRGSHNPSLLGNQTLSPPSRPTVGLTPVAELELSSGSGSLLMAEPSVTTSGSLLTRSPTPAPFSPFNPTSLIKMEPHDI
# Chain of ETV6 (P41212 whole entry): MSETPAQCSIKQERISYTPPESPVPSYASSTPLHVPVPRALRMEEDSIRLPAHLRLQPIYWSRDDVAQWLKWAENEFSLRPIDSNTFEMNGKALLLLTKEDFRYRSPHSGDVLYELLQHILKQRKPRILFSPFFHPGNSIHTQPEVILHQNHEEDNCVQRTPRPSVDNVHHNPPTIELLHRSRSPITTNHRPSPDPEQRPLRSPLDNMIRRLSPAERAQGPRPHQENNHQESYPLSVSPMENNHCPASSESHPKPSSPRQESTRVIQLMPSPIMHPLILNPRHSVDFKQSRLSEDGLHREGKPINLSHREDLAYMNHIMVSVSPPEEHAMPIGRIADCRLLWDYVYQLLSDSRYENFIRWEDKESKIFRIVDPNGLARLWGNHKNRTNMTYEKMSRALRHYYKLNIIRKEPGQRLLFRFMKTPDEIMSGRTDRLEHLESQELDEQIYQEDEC
# Chain of SPIB (Q01892 whole entry): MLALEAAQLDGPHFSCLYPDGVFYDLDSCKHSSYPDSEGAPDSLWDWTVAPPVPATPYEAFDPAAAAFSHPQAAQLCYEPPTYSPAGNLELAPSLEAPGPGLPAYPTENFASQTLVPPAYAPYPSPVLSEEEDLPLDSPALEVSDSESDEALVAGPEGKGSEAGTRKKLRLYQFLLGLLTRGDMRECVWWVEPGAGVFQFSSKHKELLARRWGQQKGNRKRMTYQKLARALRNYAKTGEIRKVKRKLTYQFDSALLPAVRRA
# Chain of ETV5 (P41161 whole entry): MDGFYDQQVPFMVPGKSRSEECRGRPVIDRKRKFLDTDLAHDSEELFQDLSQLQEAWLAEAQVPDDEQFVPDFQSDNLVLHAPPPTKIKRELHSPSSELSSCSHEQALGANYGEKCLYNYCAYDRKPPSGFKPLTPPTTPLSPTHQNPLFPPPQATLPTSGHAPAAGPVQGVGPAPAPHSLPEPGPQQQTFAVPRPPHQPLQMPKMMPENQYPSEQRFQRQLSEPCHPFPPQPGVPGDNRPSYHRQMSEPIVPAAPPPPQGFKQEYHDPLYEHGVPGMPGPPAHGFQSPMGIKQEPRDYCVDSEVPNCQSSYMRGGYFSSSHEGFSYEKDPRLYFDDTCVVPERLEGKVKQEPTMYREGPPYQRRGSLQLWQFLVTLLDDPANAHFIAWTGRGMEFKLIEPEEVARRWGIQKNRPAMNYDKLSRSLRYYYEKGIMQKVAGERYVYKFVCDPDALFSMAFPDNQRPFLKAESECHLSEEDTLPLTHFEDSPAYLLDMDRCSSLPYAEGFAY
sequence,measurement,setting,value
AGCGCC,binding signal,[1],"1.06 fold enrichment (6-mer frequency, TF over GST control)"
same,binding signal,[2],"1.07 fold enrichment (6-mer frequency, TF over GST control)"
same,binding signal,[3],"1.05 fold enrichment (6-mer frequency, TF over GST control)"
same,binding signal,[4],"1.13 fold enrichment (6-mer frequency, TF over GST control)"
same,binding signal,[5],"1.13 fold enrichment (6-mer frequency, TF over GST control)"
same,binding signal,[6],"1.1 fold enrichment (6-mer frequency, TF over GST control)"
same,binding signal,[7],"1.19 fold enrichment (6-mer frequency, TF over GST control)"
same,binding signal,[8],"1.04 fold enrichment (6-mer frequency, TF over GST control)"
same,binding signal,[9],"1.09 fold enrichment (6-mer frequency, TF over GST control)"
same,binding signal,[10],"1.11 fold enrichment (6-mer frequency, TF over GST control)"
same,binding signal,[11],"1.09 fold enrichment (6-mer frequency, TF over GST control)"
same,binding signal,[12],"1.09 fold enrichment (6-mer frequency, TF over GST control)"
same,binding signal,[13],"1.05 fold enrichment (6-mer frequency, TF over GST control)"
same,binding signal,[14],"1.07 fold enrichment (6-mer frequency, TF over GST control)"
same,binding signal,[15],"1.06 fold enrichment (6-mer frequency, TF over GST control)"
same,binding signal,[16],"1.02 fold enrichment (6-mer frequency, TF over GST control)"
same,binding signal,[17],"1.14 fold enrichment (6-mer frequency, TF over GST control)"
same,binding signal,[18],"1.16 fold enrichment (6-mer frequency, TF over GST control)"
